Out of some 190,000 compounds screened, about 790 (0.42%) were called active.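 How the source made its calls: active means inhibition above a set limit, the median over all tested compounds plus 3 SD (cut at about 9.5% in these data); inconclusive means no clear call, values can overlap the other calls; inactive means the rest.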 This excerpt belongs to a sample that is enriched for actives.
system: HMG-CoA reductase (Enterococcus faecalis, mvaE); experiment: class II HMG-CoA reductase enzyme inhibition – biochemical, Enterococcus faecalis, primary screen (AID 1066);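 further: enzyme runs in reverse so mevalonate oxidation gives rising NADPH absorbance; 0% = complete reaction with DMSO and 100% = background rate lacking mevalonate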; conditions: purified E. faecalis HMGR, NADPH absorbance 340 nm kinetic; at 10 µM; active compounds read high

Structure (SMILES) | inhibition
CC(NC(=O)CSc1nc2c(cc1C#N)CN(C)CC2)c1ccccc1 (centres undefined) | -4.51% (inactive)
O=C(CSC1CC(=O)N(CCc2ccccc2)C1=O)Nc1ccc(Cl)cc1 (centres undefined) | 0.85% (inactive)
O=C(Oc1ccccc1)c1ccc2nccnc2c1 | -2.55% (inactive)
CCOC(=O)c1sc(NC(=O)COc2ncnc3ccccc23)c(C(=O)OCC)c1C | 3.4% (inactive)
CC(=O)Nc1ccc(C(=O)CSc2nnc(Cc3ccccc3)o2)cc1 | 20.1% (active)
CC(=O)NS(=O)(=O)c1ccc(NC(=O)/C=C/c2ccccc2Cl)cc1 | 4.83% (inactive)
Cc1cc(NC(=O)CSc2nc3c(cc2C#N)CCCCC3)no1 | -2.85% (inactive)
COCc1c(N)c(C)nc(Cl)c1C#N | -1.22% (inactive)
CCCn1c(=S)[nH]c2ccc(C(F)(F)F)cc21 | -3.38% (inactive)
Fc1ccccc1Cn1cnc(NC(=S)NCCc2ccccc2)n1 | 15.6% (active)
Cc1ccc(S(=O)(=O)N2CCOCC2)cc1C(=O)OC1CCCCC1=O (centres undefined) | 11.2% (active)
COC(=O)c1ccc(/C=N/N2C(C)CCCC2C)cc1 (centres undefined) | -1.41% (inactive)
O=C(COC(=O)c1cc(=O)[nH]c2ccccc12)Nc1nc(-c2cccc(Br)c2)cs1 | -0.22% (inactive)
COC(=O)c1cc(NC(=O)c2nn(C)c(=O)c3ccccc23)cc(C(=O)OC)c1 | -0.04% (inactive)
COCCCNCC(=O)Nc1sc(C)c(C)c1C(=O)OC | 1.07% (inactive)
COc1cccc(C2SCC(=O)N2c2cccc(C)c2)c1OC (centres undefined) | -2.05% (inactive)
Cc1nn(CC(=O)Nc2ccc3c(c2)OCO3)c(C)c1[N+](=O)[O-] | -8.05% (inactive)
Cc1cccc(-n2cc(CN3CCN(C(=O)c4ncn[nH]4)CC3)c(-c3cccc(F)c3)n2)c1 | -4.4% (inactive)
COc1ccc(NC(=O)c2sc(N)nc2-c2ccccc2)cc1 | 3.25% (inactive)
CC(OC(=O)CCc1nc(=O)c2ccccc2n1C)C(=O)NCc1ccc2c(c1)OCO2 (centres undefined) | 2.38% (inactive)
CCc1cccc(C)c1NC(=O)COC(=O)Cc1ccsc1 | 0.78% (inactive)
CCOc1ccc(C(c2c(C)[nH][nH]c2=O)c2c(C)[nH][nH]c2=O)cc1OCC | -2.78% (inactive)
O=C(CCn1c(=S)[nH]c2ccccc2c1=O)NCCCN1CCCC1=O | -5.44% (inactive)
CN(Cc1ccccn1)Cc1nc(-c2ccc(Cl)cc2)no1 | -4.55% (inactive)

Structure (SMILES) | inhibition
Cc1ccc(SCCC(=O)NCc2ccccn2)cc1 | 1.33% (inactive)
CNCC(O)CN1CCN(c2ccccc2OC)CC1 (centres undefined) | -5.06% (inactive)
CSc1ccc(CNCCN2CCOCC2)cc1 | -2.23% (inactive)
CCOC(=O)CNC(=O)N1c2ccccc2Sc2ccccc21 | 10.8% (active)
O=C(Nc1ccccc1)N1CCN(C(=O)Nc2ccccc2)CC1 | -2.68% (inactive)
COc1ccc(C(=O)NC2CCN(C(=S)NCCc3ccccc3)CC2)cc1 | 16.3% (active)
CC(C)(C)NC(=O)CN(C(=O)c1csnn1)c1ccccc1-c1ccccc1 | 3.37% (inactive)
COc1ccc(C(=O)Nc2ccccc2C(=O)N/N=C/c2ccccc2OC)cc1 | -0.76% (inactive)
O=C(/C=C/c1ccccc1Cl)Nc1ccc(S(=O)(=O)Nc2ncccn2)cc1 | 9.55% (active)
C/C(=N\NC(=O)NC1CCCCC1)c1ccc(OC(F)F)cc1OC(F)F | -0.33% (inactive)
COC(=O)c1ccc(-n2cnc3ccccc32)nc1 | -2.82% (inactive)
O=C(COC(=O)c1cccc(Br)c1)Nc1cccc2c1C(=O)c1ccccc1C2=O | -0.48% (inactive)
CCOC(=O)CCCNC(=O)COC(=O)c1cc(Br)c(Br)s1 | 6.54% (inactive)
COc1ccc(F)cc1C(=O)C1CCCN(C(=O)CCc2ccccn2)C1 (centres undefined) | -4.06% (inactive)
COc1cc(/C=N/n2c(C)n[nH]c2=S)ccc1OCc1ccccc1 | 5.27% (inactive)
COc1ccc(OC)c(-c2csc(NC(=O)C3=NNC(=O)CC3)n2)c1 | -3.44% (inactive)
O=C1CCN(C(=S)NCCc2ccccc2)CC1 | 4.83% (inactive)
CCOC(=O)N1CCN(CC(=O)Nc2ccc(F)cc2)CC1 | -2.98% (inactive)
COc1cc(NC(=O)c2ccccc2NS(=O)(=O)c2ccc(Cl)s2)cc(OC)c1 | -0.12% (inactive)
CCc1ccc(C(=O)OCC(=O)NCC(F)(F)F)cc1 | -8.47% (inactive)
CC(=O)Nc1ccc(S(=O)(=O)N2CCN(C3CCCCCCC3)CC2)cc1 | -5.25% (inactive)
CCC(=O)/C=C1\Sc2ccccc2N1CC | 11.8% (active)
COc1cc(NS(=O)(=O)c2ccc(NC(=O)CN3C(=O)c4ccccc4C3=O)cc2)ncn1 | -9.27% (inactive)
O=Cc1ccc(Oc2cccc(C(F)(F)F)c2)nc1 | -2.83% (inactive)

Structure (SMILES) | inhibition
COc1ccc(-c2cc(-c3ccc(N)cc3)nc(N)c2C#N)cc1OC | 11.6% (active)
CC(C)(C)N(CC#CCC(O)(c1ccccc1)C1CCCC1)CCO (centres undefined) | -1.31% (inactive)
Cc1ncc([N+](=O)[O-])n1CCOC(=O)c1ccc(Br)cc1 | 10% (active)
CCN1/C(=C/c2ccc3ccc(C)cc3[n+]2CC)Sc2ccccc21 | -2.41% (inactive)
CCN(C(=O)c1ccc(Br)cc1)c1ccccc1 | -0.76% (inactive)
CCCOc1ccc(N2C(=O)CC(N(CCc3ccc(S(N)(=O)=O)cc3)C(C)=O)C2=O)cc1 (centres undefined) | -5% (inactive)
Cc1nc2sc3c(c2c(=O)n1NC(=O)CCl)CCCC3 | -4.51% (inactive)
Cc1nn(CCOc2ccc(Br)cc2)c(C)c1[N+](=O)[O-] | -5.05% (inactive)
Cc1[nH][nH]c(=O)c1C(c1ccc2c(c1)OCO2)c1c(C)[nH][nH]c1=O | 4.7% (inactive)
COc1ccc(CCCc2nnc(SCc3nc4ccccc4c(=O)[nH]3)n2C)cc1 | 4.13% (inactive)
Cc1cc(C)cc(NC(=S)NCCCN2CCOCC2)c1 | -2.33% (inactive)
CC(=O)Nc1ccc(NC(=O)C(C)n2c3ccccc3c3nc(=O)cc(C)n32)cc1 (centres undefined) | 3.72% (inactive)
Cc1ccc2nc(Nc3ncc4c(n3)CC(C)(C)CC4=O)nc(C)c2c1 | -0.8% (inactive)
CC(C)CC(CC(C)C)=NNC(=O)c1ccc(CSc2nncn2C)cc1 | 1.23% (inactive)
CCOc1ccccc1N1CCN(C(=S)Nc2ccc(S(N)(=O)=O)cc2)CC1 | -3.56% (inactive)
N=C1C(c2nc3ccccc3[nH]2)=C(O)CN1NC(=O)c1c[nH]c2ccccc12 | 1.51% (inactive)
CCCCN(C(=O)/C=C/c1ccco1)c1c(N)n(CC(C)C)c(=O)[nH]c1=O | 1.3% (inactive)
COc1ccc(NC(=O)N2CCCC(c3nc(-c4ccc(F)cc4)no3)C2)cc1 (centres undefined) | 1.89% (inactive)
CC(Sc1nnnn1C1CCCCC1)C(=O)O (centres undefined) | 3.4% (inactive)
COc1cc(/C=N/NC(=O)c2cc(C)n(-c3ccc(F)cc3)c2C)cc(OC)c1O | 3.01% (inactive)
O=C(Nc1cccc(Cl)c1)Nc1ccccc1NS(=O)(=O)c1cccs1 | -2.46% (inactive)
Cc1[nH][nH]c(=O)c1C(c1ccc(-c2ccc(Cl)cc2)o1)c1c(C)[nH][nH]c1=O | 11.6% (active)
CCOC(=O)CC(NC(=O)C1c2ccccc2Oc2ccccc21)c1ccc(C)cc1 (centres undefined) | -0.18% (inactive)
CCC(C)(C)NC(=O)CN(Cc1cccs1)C(=O)CNS(=O)(=O)c1ccc(F)cc1 | -1.17% (inactive)

Structure (SMILES) | inhibition
C/C=C/C=C/C(=O)OCC(=O)Nc1ccc(Cl)cc1 | -6.31% (inactive)
COCCN(C(=O)C(C)C)c1nnc(-c2ccc(C(C)(C)C)cc2)s1 | -2.5% (inactive)
Cc1cc(C(=O)N/N=C/c2cc([N+](=O)[O-])cc(C)c2O)n[nH]1 | 1.28% (inactive)
O=C1Oc2ccccc2C(=O)/C1=C/c1ccccc1O | -4.42% (inactive)
COC(=O)C1=C(C)N(C)C(=O)NC1c1ccc([N+](=O)[O-])o1 (centres undefined) | 0.43% (inactive)
CCc1ccc(CN2C(=O)c3ccccc3C2C(=O)NCC2CCCO2)cc1 (centres undefined) | -2.1% (inactive)
O=C1CC(N2CCN(c3ccc(F)cc3)CC2)C(=O)N1c1ccccc1 (centres undefined) | -3% (inactive)
O=C(COC(=O)CNS(=O)(=O)c1ccccc1)NC12CC3CC(CC(C3)C1)C2 | -0.89% (inactive)
CCCOCC(O)CC(CC)C(=O)NNC(=S)Nc1ccccc1 (centres undefined) | -0.14% (inactive)
CCOc1ccc(N2C(=O)/C(=C/c3ccc(C)o3)N(C)C2=S)cc1 | -5.07% (inactive)
O=C(c1ccccc1Cl)N(Cc1ccccc1F)N1C(=O)CCCC1=O | -5.67% (inactive)
CS(=O)(=O)N(Cc1ccccc1)c1ccc(C(=O)NN=C2CCCCCC2)cc1 | -2.77% (inactive)
CCCCc1ccc(NC(=S)NCCCN2CCOCC2)cc1 | 9.74% (active)
CCN(CC)CCNc1nc(-c2ccc(OC(F)F)cc2)c(C)s1 | -4.92% (inactive)
CC(C)(C)c1csc(NC2=NS(=O)(=O)c3ccccc32)n1 | -4.26% (inactive)
CCOc1ccc(-c2ccc(SCC(=O)N3CCOCC3)nn2)cc1 | -2.28% (inactive)
CN(C)/C=C(/C(=O)c1ccc(Cl)cc1)S(=O)(=O)c1ccccc1 | -1.53% (inactive)
CCNC(=O)N1c2ccccc2Sc2ccccc21 | -0.32% (inactive)
O=C(CCc1[nH]c2ccccc2c1Sc1ccccc1)N(CCO)CCO | -1.48% (inactive)
Cc1c(NC(=S)NC(=O)CCc2ccccc2)c(=O)n(-c2ccccc2)n1C | -5.41% (inactive)
CN1C(=O)/C(=C/c2ccc(C(=O)NC3CCCC3)cc2)Oc2ccccc21 | -13.4% (inactive)
Cc1ccc(NC(=O)Nc2cccc(C(F)(F)F)c2)nc1 | -0.23% (inactive)
